According to ChEMBL document CHEMBL3988442, “University of Dundee, Small-Polar-MMV Screening Library” (2021):
Hit rate of the full screen: of about 48,000 compounds, about 13,000 (27%) showed an effect of 50% or more. This is one part of the list.

The compounds below were run on Wolbachia pipientis (assay: Anti-Wolbachia Cell-Based Screen). Conditions: 5 µM.
Format: functional
Parameters: scale not given: in the data most compounds retested in dose-response had high values

| Compound | Percent Effect [%] |
| --- | --- |
| CCN(Cc1noc(C)n1)C(=O)C(c1ccccc1C)N(C)C (centres undefined) | 20.53 |
| CC(=O)N1CCCC1c1nnn2cc(Nc3ccccc3)ccc12.O=C(O)C(F)(F)F (centres undefined) | -10.64 |
| CCn1nccc1CN(C)C(=O)Cn1nc(C)c(C)c1C | 98.15 |
| Cc1c(F)cccc1S(=O)(=O)NC(C)(C)CN.Cl | -6.464 |
| COCCc1noc(CNCC2CCCN2c2cccnn2)n1 (centres undefined) | 10.85 |
| O=S(=O)(C1CC1)N1CC[C@H](OCC2CC2)[C@@H]1Cc1ccncc1 | -12.77 |
| Cc1ccc(O)c(CN2CCc3nc(-c4cccnc4)nc(O)c3C2)c1 | 101.6 |
| O=C(NCCc1csc(-c2cnccn2)n1)c1cnn[nH]1 | -5.851 |
| Cc1cc(C2CCCN2Cc2nnc(-c3ccco3)o2)on1 (centres undefined) | 10.62 |
| Cc1cnn(CCNCC(=O)NCCOc2ccccc2)c1 | -6.94 |
| CCCN1CCN(Cc2nc3ccccc3[nH]2)[C@H]2CS(=O)(=O)C[C@H]21 | -8.969 |
| NC(=O)CC1c2cccnc2C(=O)N1Cc1ccccc1 (centres undefined) | 97.87 |
| O=C(N[C@]12CC1CN(C(=O)c1ccco1)C2)c1ccco1 (some centres undefined) | -8.008 |
| O=C(O)C(F)(F)F.c1cnc(N2Cc3nccn3CC(COc3cccnc3)C2)nc1 (centres undefined) | 111.9 |
| Cc1cc(C)n(-c2cccc(NC(=O)N3CCC[C@@H]3CO)c2)n1 | -12.47 |
| CCN1CCN(S(=O)(=O)c2cn(C(C)C)cn2)c2ccccc21 | -8.79 |
| Cc1cc(C)n(Cc2ccc(-c3noc(C(=O)NC[C@@H](C)O)n3)cc2)n1 | 107.8 |
| CN(C)CCN1C[C@@H]2CN(C(=O)C3CC=CC3)C[C@@H]2C1=O | -2.917 |
| Cc1n[nH]c(C2CN(C(=O)c3coc(Br)c3)CCO2)n1 (centres undefined) | -34.21 |
| CN(Cc1ccco1)Cc1cncc2c1CCN(c1ncccn1)C2.Cl.Cl | 2.734 |
| CCC(CC)NC(=O)CN1CCSCC1 | 2.417 |
| CCC(C)CN(C)C(=O)NCc1ccccc1-n1cccn1 (centres undefined) | -6.014 |
| CCC(C(=O)NCc1csc(-c2ncccn2)n1)n1cccn1 (centres undefined) | 6.719 |

| Compound | Percent Effect [%] |
| --- | --- |
| O=C(NCC1CC1)c1cc2c(s1)CCN2C(=O)c1cccnc1 | 93.16 |
| Cc1cc(C[S+]([O-])CC(=O)NCC(C)C)no1 (centres undefined) | -9.622 |
| Cc1cnn(CC2CCCN2C(=O)Cc2c(C)noc2C)c1 (centres undefined) | 123.7 |
| O=C(c1cc(Cl)c2c(c1)OCO2)N1CCCC(n2ccnc2)C1 (centres undefined) | 1.53 |
| Cc1cccc(CSc2ncc(Cl)c(C(=O)O)n2)c1 | 112.8 |
| CCc1nc(C2CCCN2c2ncc(C(N)=O)cc2Cl)no1 (centres undefined) | -14.14 |
| O=C(NC[C@H]1OC[C@@H]2CCN(c3ncccn3)C[C@@H]21)c1ccnnc1 | 8.157 |
| CCC(C)NC(=O)NCCC(=O)N1CCN(c2ccccn2)CC1 (centres undefined) | 129.1 |
| O=C1CCC(C(=O)NCCOc2cccc(Cl)c2Cl)CN1 (centres undefined) | -0.2416 |
| Cc1nc(C)c(CN2CCOC[C@H](Oc3cnccn3)C2)s1 | -6.668 |
| CC(=O)NCc1ccc(C(=O)N2CCCc3c(F)ccc(C)c32)o1 | -10.88 |
| Cc1cc(C(=O)N2CCN(Cn3cc(Cl)cn3)CC2)c(C)o1 | 0.3754 |
| CCN(Cc1c(F)cccc1Cl)c1cc(C2CCNCC2)nc(C)n1 | 117.3 |
| CN(Cc1ccccc1O)C(=O)NC1CCCN(c2ncccn2)C1 (centres undefined) | -16.23 |
| CCN(Cc1cccc2c1OCO2)CC1CCCO1 (centres undefined) | -5.577 |
| CCn1ncnc1C1CC(=O)NCc2nc(N3CCCC3)sc21 (centres undefined) | 88.25 |
| CCOC(=O)c1ccc(N2CCN(Cc3c(C)nn(C)c3Cl)CC2)nc1 | -11.85 |
| O=C(O)C(c1cccc2c1OCC2)N1CCC(N2CCCC2)CC1 (centres undefined) | -6.638 |
| COCCC1(CNC(=O)NCC2CCCS2)CCCC1 (centres undefined) | -6.803 |
| Cc1ccc(OCC(=O)N2CCCC(n3nc(C)nc3C)C2)cc1 (centres undefined) | 110.7 |
| Cc1cnn(CCC(=O)N2C[C@H]3CC[C@@H]2CN(CC(=O)N(C)C)C3)c1 | -5.732 |
| CCOC(=O)c1sc(NC(=O)C(C)C)c(C#N)c1C | 157.4 |
| c1cnn(CCNCCCOc2ccc3c(c2)OCO3)c1 | -9.966 |

| Compound | Percent Effect [%] |
| --- | --- |
| Cc1noc(C2CCCN(C(=O)c3scnc3Cl)C2)n1 (centres undefined) | 3.125 |
| Cn1cc(-c2csc(N3CCN(c4nccs4)CC3)n2)cn1 | -4.686 |
| NC(=O)CN1CCCC1c1csc(Nc2cnccn2)n1 (centres undefined) | 66.85 |
| CNc1cncc(C2CCCN2Cc2cccc(C)n2)n1 (centres undefined) | 107 |
| CC(=O)N[C@@H]1CN(C(=O)CC2CCOCC2)C[C@H]1O | 144.5 |
| COCC1CN(C(=O)c2cnc(C)cn2)Cc2ncnn2C1 (centres undefined) | -2.14 |
| CN(C)C(=O)NCc1nnc2n1CCN(Cc1ccsc1)C2 | 3.865 |
| Cc1ccc(S(=O)(=O)Nc2cnn(C3CCOCC3)c2)cc1C | 113.9 |
| Cc1cccc(N2CC3(CCN(S(=O)(=O)c4ccccc4)C3)CC2=O)c1 (centres undefined) | -6.441 |
| CS(=O)(=O)N1CCCC12CCCN(S(=O)(=O)c1ccc(F)c(F)c1)C2 (centres undefined) | 90.35 |
| Nc1nccnc1C(=O)N1CCN(Cc2cccc3ccccc23)CC1 | -30.2 |
| Cc1ccc(OCC2CCCN(C(=O)CN3CCOCC3)C2)cc1 (centres undefined) | -2.27 |
| NC(=O)C1(c2cnccn2)CCCN1Cc1cc2ccccc2o1 (centres undefined) | -3.809 |
| CN(C(=O)c1ccccn1)c1nc2c(s1)CCc1c-2cnn1C | -10.1 |
| Cc1cccc(C(=O)N2C[C@@H]3[C@H](CC(=O)Nc4cccnc4)[C@@H]3C2)n1.O=C(O)C(F)(F)F.O=C(O)C(F)(F)F | -1.772 |
| CN1[C@@H](c2ccccc2)[C@@H](C(=O)NCc2ccncc2)C[C@@]1(C)C(=O)O | 1.416 |
| COc1c(CNC2CCN(CC(=O)NC3CC3)CC2)c(C)nn1C | -12.1 |
| Cc1cnn(CC2CCCCN2C(=O)c2ccc3[nH]c(=O)[nH]c3c2)c1 (centres undefined) | 108.3 |
| Cc1ccc(CC(NC(=O)Cn2cnnn2)c2ccccn2)cc1 (centres undefined) | 13.96 |
| Cc1cc(C(F)(F)F)cc(=O)n1Cc1nc(C(C)C)no1 | 99.71 |
| Cc1nn(C)cc1S(=O)(=O)NCC(c1ccccc1)N1CCCCCC1.Cl (centres undefined) | 112.3 |
| COc1ncnc(N)c1CNCCc1ccc(-n2cccn2)cc1 | 93.72 |
| N#CCCN(Cc1ccco1)C(=O)CCCc1ccccc1 | 9.287 |

| Compound | Percent Effect [%] |
| --- | --- |
| COc1cc(CNCc2ccnc(N3CCOCC3)c2)cc(Cl)c1OC | -1.055 |
| c1cc2c(cc1CN(Cc1nc(C3CC3)no1)C1CCCC1)OCO2 | 88.61 |
| Cn1ccc(CNC(=O)N2CCCC3(C2)OCCO3)c1 | -4.368 |
| CCS(=O)(=O)CC(=O)Nc1ccccc1N1CCc2ccccc21 | -1.356 |
| COc1cccn(Cc2nnc(-c3cccc(F)c3)o2)c1=O | -11.98 |
| O=C(NC[C@@H]1C[C@@H]2CN(C(=O)CO)C[C@H]2O1)c1ccsc1 | 119.3 |
| CSc1ncc(C(=O)N2C[C@H]3CC[C@@H]2CN(Cc2ccccc2)C3)cn1 | -11.56 |
| CC(=O)NCC(=O)N1C[C@@H]2CC[C@H](Oc3ccccc3Cl)[C@@H]2C1 | 95.47 |
| CC(c1nc(C2CC2)no1)N1CCN(Cc2noc(C3CC3)n2)CC1 (centres undefined) | 103.7 |
| O=C([C@H]1COC[C@H]2CN(C3CCCC3)C[C@H]21)N1CCOCC1 | -18.92 |
| Cc1ncsc1C(=O)N1CCC(Nc2cccnn2)CC1 | -12.54 |
| COc1cccc(S(=O)(=O)NC(=O)COC2CCCCC2)c1 | 79.48 |
| COc1ccc(CNCc2ccnc(N3CCOCC3)c2)c(OC)c1 | -1.923 |
| COC(=O)c1oc(CNC(C)(C)c2ccc3c(c2)OCO3)cc1C | -12.91 |
| Cc1ccc(CN2CCCC(c3nnc(CN4CCCC4)n3C)C2)s1 (centres undefined) | 10.41 |
| CCOc1ccc(S(=O)(=O)NC(=O)CCC2CCCO2)cc1 (centres undefined) | 0.3257 |
| Cc1cnn(CC2CCCCN2C(=O)c2ccc3c(c2)COC3)c1 (centres undefined) | 117.5 |
| CCc1nc(-c2noc3ccc(C(=O)N(C)CCOC)cc23)co1 | 2.681 |
| O=C(NCCC(O)c1ccco1)c1ccccc1Br (centres undefined) | 14.27 |
| Cc1ncc(CN(C)c2nc3c(cnn3C(C)(C)C)c(=O)[nH]2)s1 | 5.937 |
| CCN(Cc1ccoc1)C(=O)c1cc(C)c(C)c(S(N)(=O)=O)c1 | -19.87 |
| COCCC1(CNC(=O)NCC2CCCN(C)C2)CCC1 (centres undefined) | 8.648 |
| CN(C)c1nc(CNC(=O)Nc2cccc([S+](C)[O-])c2)cs1 (centres undefined) | 95.39 |

| Compound | Percent Effect [%] |
| --- | --- |
| CC(C)CCC1=NC2(CCN(C(=O)CN3CCCC3=O)CC2)C(=O)N1 | 0.2617 |
| NC(=O)C1=NC2=NS(=O)(=O)c3ccccc3N2N1Cc1ccccc1Cl | -9.423 |
| Brc1ccc(NCCCOC2CCOCC2)nc1 | 3.889 |
| CCN(CC)CCNCc1cc(O)c2cc(C)ccc2n1 | 11.73 |
| COCCN1CCN(Cc2nc3c(s2)CCCC3)[C@H]2CS(=O)(=O)C[C@H]21 | -3.056 |
| Cc1cc(C)c2cc(CNCC3CCCO3)c3nn(C)c(=O)n3c2c1 (centres undefined) | -6.505 |
| CCOC(=O)CCCNC(=O)CN1CCN(c2ncccn2)CC1 | -1.703 |
| Cc1ccc(CN2CC[C@H]3OCC[C@@H](C(=O)NCC4CC4)[C@@H]3C2)o1 | -3.1 |
| CN(C)Cc1cnc2n1CCN(C(=O)NC1CCCC1)CC2.O=C(O)C(F)(F)F | -15.13 |
| Cc1nn(CCO)cc1CN1CCCC1c1nc2c(C)cccc2[nH]1 (centres undefined) | -6.904 |
| Cc1nc(-c2cncnc2C2CCCNC2)no1.Cl.Cl (centres undefined) | 112.4 |
| COCCS(=O)(=O)Cc1nnnn1-c1ccccc1 | 8.083 |
| Cc1nn(C)c(N(C)C)c1CNCc1cccc(CN(C)C(C)C)c1 | 4.552 |
| CC(C)N1CCc2c(c(COc3cncnc3)nn2CC2CC2)C1.O=C(O)C(F)(F)F | -1.489 |
| CCn1cnnc1CNC(=O)N1CCN(c2cccc(C)c2)CC1 | 81.4 |
| O=C(NCCn1ccnc1-c1cc2n(n1)CCCNC2)c1ccncc1 | -0.5813 |
| Cc1ncc(CNC(=O)Nc2cc(C(F)(F)F)c[nH]c2=O)s1 | -11.29 |
| Cc1cccc2c1nc1n2[C@@H](CNC(=O)c2cncnc2)COC1 | -4.11 |
| Cc1cc(-c2cnc(N3CCSCC3)nc2-c2ccc(C)s2)on1 | 126.2 |
| CC(NC(=O)c1cccnc1N(C)C)c1ccccc1Cl (centres undefined) | 5.567 |
| Cc1n[nH]c(C)c1-c1nccnc1CC1CCN(C(C)C)CC1 | 127 |
| CCn1c(CC2CCN(C(=O)c3cc(C(C)C)nn3C)CC2)n[nH]c1=O | 0.9199 |
